JMJD2A Tudor: JMJD2A Tudor domain (human) inhibition | Potency, µM (titrated, usually from 114 µM), for inactives: at the top dose activity change, negative = inhibition, most hits filed as inhibitors | 390,000 compounds, 4.4% hits | AlphaScreen JMJD2A-Tudor / H3K4me3 peptide binding; further: on the % scale 0 is the no-effect control and ±100 the full control effect; nearly all actives have a fitted effect of over 50% in size
PLK1 PBD block: blocks phosphopeptide binding to human PLK1 polo-box domain. P53350. Plk1 PBD binding of FITC phosphopeptide, fluorescence polarization. Potency, µM, inactives show max response, negative = inhibition, actives largely listed as inhibitors. 360,000 compounds, 2.8% hits. AID 720504; further: series mostly up to about 57 µM; on the % scale 0 is the no-effect control and ±100 the full control effect; nearly all actives have a fitted effect of over 65% in size
Sfp inh: blocks B. subtilis Sfp PPTase activity. AID 1490. Potency, µM, for the others: largest response in the series, negative = inhibition, most hits filed as inhibitors. Q9F4F7. 310,000 compounds, 3.5% hits. Biochemical Sfp PPTase activity, qHTS;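 further: the enzyme is Sfp with the accession as filed and its product quenches rhodamine fluorescence; 0% = enzyme reaction without inhibitor and -100% = no enzyme wells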
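Fluorescence-quenching assay: 15 nM Sfp-PPTase preincubated 15 min at room temperature with compound, then 5 uM rhodamine-CoA and 12.5 uM BHQ-2-labelled YbbR peptide added. Fluorescence (ex 525/em 598 nm) read at start and after 30 min; difference gives rate.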
HP1b chromo inh: HP1-beta chromodomain-methylated histone interaction inhibition; P83916; AlphaScreen HP1-beta / biotin-H3K9me3 peptide binding; Potency, µM (series often up to 114 µM), without a hit: top-dose activity change, negative = inhibition, hits mostly inhibitors; 390,000 compounds, 0.56% hits; further: nearly all actives have a fitted effect of over 70% in size
Target sequence (P83916 whole entry, looked up): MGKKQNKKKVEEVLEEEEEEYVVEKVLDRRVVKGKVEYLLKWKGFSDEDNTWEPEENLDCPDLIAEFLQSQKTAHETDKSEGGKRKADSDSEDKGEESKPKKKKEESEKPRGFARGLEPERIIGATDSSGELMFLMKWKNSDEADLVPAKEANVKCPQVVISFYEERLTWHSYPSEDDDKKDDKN
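Compound inhibition of the preformed complex between 50 nM HP1-beta and 50 nM biotinylated H3K9me3 peptide was read by AlphaScreen. Buffer was PBS pH 7.4 with 0.01% Tween-20. Incubations ran 30 min at room temperature, with 10 ug/mL donor/acceptor beads.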
G9a block: inhibitors of human histone lysine methyltransferase G9a | Q96KQ7 | G9a H3K9 monomethylation, AlphaScreen, 2 h | Potency, µM (doses to about 102 µM), without a hit: at the top dose activity, negative = inhibition, actives largely listed as inhibitors | 350,000 compounds, 8.8% hits; further: on the % scale 0 is the no-effect control and ±100 the full control effect; nearly all actives have a fitted effect of over 75% in size
Target sequence (Q96KQ7 913-1193 limits assumed): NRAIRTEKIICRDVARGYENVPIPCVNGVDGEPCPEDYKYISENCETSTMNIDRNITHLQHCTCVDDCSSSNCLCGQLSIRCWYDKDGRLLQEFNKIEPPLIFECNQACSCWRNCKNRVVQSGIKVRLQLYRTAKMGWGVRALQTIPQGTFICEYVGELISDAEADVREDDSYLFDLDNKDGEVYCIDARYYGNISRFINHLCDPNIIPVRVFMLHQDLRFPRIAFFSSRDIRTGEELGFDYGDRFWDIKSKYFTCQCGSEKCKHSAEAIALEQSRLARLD
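Compounds were preincubated with 20 nM G9a for 15 min, after which biotinylated H3K9 peptide (500 nM) and SAM (20 uM) started a 2 h room-temperature reaction. Monomethylated product was quantified by antibody-based AlphaScreen chemiluminescence.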
BAZ2B block: blocks human BAZ2B; Q9UIF8; AlphaScreen BAZ2B-H3K14Ac peptide displacement; Potency, µM (top dose mostly 114 µM), without a hit: at the top dose activity change, negative = inhibition, actives largely listed as inhibitors; 360,000 compounds, 4.4% hits; AID 504333; further: on the % scale 0 is the no-effect control and ±100 the full control effect; nearly all actives have a fitted effect of over 60% in size
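AlphaScreen displacement of biotin-H3(5-23)K14Ac peptide (50 nM final) from BAZ2B (50 nM final) in PBS pH 7.4, 0.01% Tween-20; complex preformed 30 min RT, then compounds (top 110 uM) 30 min RT, beads 20 min dark.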
Starred values were filed as active, the others as inactive; ? = inconclusive; · = no result given; [ ] = remark or other dose. Rows were chosen to be rich in hits. Some 12% of all compounds tested hit in one or more screens of this group. The call rests on the fitted dose curve; in most records, active means well fitted curve in the direction sought with a large enough effect; inconclusive means small, poorly fitted or top-dose-only effect, or another doubt; inactive means no such curve, though single readings can be large; an effect the other way counts as inactive or inconclusive. Potency means the concentration at half of the fitted maximal effect.

SMILES	JMJD2A Tudor	PLK1 PBD block	Sfp inh	HP1b chromo inh	G9a block	BAZ2B block
O=C(NC(=S)Nc1nc(-c2ccccc2)cs1)c1cccnc1	-16.7%	?	?	-5.9%	2.51µM*	-22.6%
CN(CC(=O)Nc1cccc(F)c1)C(=O)c1cccc2ccccc12	-4.5%	1.3%	·	20.4%	-9.2%[59 µM]	9.0%
CN1CCN(Cc2nc(N)nc(Nc3ccc4c(c3)OCCO4)n2)CC1	?	0.2%	3.5%	14.2%	-29.4%	50.1µM*
CC1CCCCN1Cc1ccc(N(C)C)cc1 (stereo not given)	-17.3%	-7.1%	9.0%	4.4%	-35.8%	10.3%
Cc1cc(C)cc(C(=O)NC(CC(N)=O)c2ccc(N3CCC(Br)CC3)c([N+](=O)[O-])c2)c1 (stereo not given)	-28.7%	-0.2%	17.2%	32.9%	?	-37.0%
COc1ccc(NC(=S)NC(=O)c2ccc3c(c2)OCCO3)cc1	?	-17.8%	·	?	·	·
COc1ccc(-c2[nH]c(-c3ccccc3)nc2SCC(=O)Nc2ccc3c(c2)OCCO3)cc1	?	·	·	-7.8%	?	?
COC(=O)c1ccc(/C=N/Nc2nc(-c3ccc(Cl)cc3Cl)cs2)cc1	·	·	10.3%	·	50.1µM*	-36.4%
COc1ccc(C2=Nc3ccc(C)cc3NC(c3ccc(Cl)cc3)=N2)cc1	-23.6%	·	·	11.2%	7.0%[59 µM]	-1.8%
COc1ccc(CCNC(=O)c2ccc3c(c2)N(Cc2cccc(Cl)c2)C(=O)c2ccccc2S3=O)cc1OC (stereo not given)	-15.1%	·	·	-12.8%	?	-12.1%
O=C(O)c1cccc(N/N=C/c2ccc(-c3ccccc3)cc2)c1	-29.0%	?	-9.9%	15.3%	25.1µM*	·
O=C(Nc1ccc(Nc2ccccc2)cc1)c1ccc(Cl)cc1	-1.7%	5.8%	·	26.8%	·	·
CN(CCc1ccccn1)C1CC(=O)N(c2ccc(Cl)cc2)C1=O (stereo not given)	-21.5%	-10.7%	-17.1%	48.2%	5.01µM*	-3.9%
CCOc1ccc2c(c1)c(N=NC(N)=S)c(O)n2C	-12.3%	-2.1%	-12.2%	46.5%	3.8%[59 µM]	-18.6%
Cc1c(NC(=S)Nc2cccc(Cl)c2)c(=O)n(-c2ccccc2)n1C	-8.5%	-7.7%	-2.1%	6.9%	-25.7%	2.7%
COc1ccc2c(c1)c(C(O)CN1CCC(Cc3ccccc3)CC1)c(C)n2C (stereo not given)	28.2µM*	-2.4%	3.1%	?	?	35.5µM*
Cc1ccc(CCNC(=O)C(CC(C)C)NS(=O)(=O)c2ccc3c(c2)oc(=O)n3C)cc1 (stereo not given)	-11.8%	·	·	26.8%	-10.3%[59 µM]	-13.7%
COc1cccc(N=C2NC(=O)/C(=C/c3cc([N+](=O)[O-])ccc3O)S2)c1	?	29.3%	-8.2%	?	?	56.2µM*
CCN(CC)CCNC(=O)c1ccc2c(=O)n3nc(Nc4ccccc4)sc3nc2c1	-25.0%	·	·	-5.4%	1.0%[59 µM]	-11.3%
CCCCOC(=O)C1CN(c2ccccc2)N=C1C(=O)OCC (stereo not given)	201.4%	2.9%	-4.6%	328.1%	431.5%	314.8%
Cc1cccc(-c2nsc(SCC(=O)NCc3ccco3)n2)c1	-22.1%	21.2µM*	?	-13.8%	31.6µM*	-9.3%
COc1cc(/C=N/N(c2ccccc2)c2ccccc2)ccc1O	31.6µM*	-9.0%	15.4%	-32.7%	28.2µM*	44.7µM*
Oc1ccccc1/C=N/n1cnnc1	79.4µM*	2.5%	-0.8%	12.5%	50.1µM*	8.9%
C[C@@H]1NC(=O)[C@H](CCCN=C(N)N)NC(=O)c2cc([N+](=O)[O-])cc(I)c2OCC[C@@H](C(=O)NC(CC(=O)O)C(N)=O)NC1=O (stereo not given in full)	·	·	-11.9%	·	39.8µM*	-28.2%
COc1ccc2c(c1)c1ccccc1n2C	8.8%	-10.2%	19.2%	77.1%	9.3%[59 µM]	34.7%
SMILES	JMJD2A Tudor	PLK1 PBD block	Sfp inh	HP1b chromo inh	G9a block	BAZ2B block
C=CCN1C=C/C(=C\C=C(C#N)C#N)c2ccccc21	22.4µM*	16.0%	-0.2%	?	?	3.16µM*
CC(=O)Nc1cccc(NC(=O)CSc2nnc(Cc3cccn3C)n2CCc2ccccc2)c1	-15.6%	-8.8%	2.7%	1.2%	50.1µM*	-37.4%
Cc1ccc(CNC(=O)C2CCN(S(=O)(=O)c3ccc4c(c3)oc(=O)n4C)CC2)cc1	-7.9%	·	·	37.5%	?	-2.0%
Cc1c(NC(=S)N/N=C\c2ccccc2O)c(=O)n(-c2ccccc2)n1C	39.8µM*	-7.7%	13.0%	37.9%	9.7%[59 µM]	3.16µM*
COC(=O)C1=C(C)N(Cc2ccc(C)cc2)C(=O)/C1=C\c1ccc(O)c(OC)c1	25.1µM*	0.2%	50.1µM*	22.4µM*	18.7%[2.33 µM]	50.1µM*
Cc1ccc(C(=O)C2=C(O)C(=O)N(c3ncccn3)C2c2ccc(Cl)cc2)o1 (stereo not given)	-35.8%	-10.8%	-15.6%	32.5%	10µM*	10.9%
COc1cc(/C=C2\C(=N)N3N=C(S(C)(=O)=O)SC3=NC2=O)ccc1OCCOc1ccc(C)cc1	-18.5%	?	-20.5%	?	?	-31.7%
CCOC(=O)C1=C(Cc2ccc(Cl)cc2)C(=O)c2ccccc2C1=O	35.5µM*	4.74µM*	3.55µM*	20µM*	2.51µM*	22.4µM*
Cc1cccc2sc(NC(=O)c3cccc(S(=O)(=O)N4CCc5ccccc54)c3)nc12	-27.1%	-1.8%	7.1%	12.5%	10.7%[59 µM]	-1.5%
COCCCN1CC23C=CC(O2)C(C(=O)O)C3C1=O (stereo not given)	?	26.7µM*	-1.4%	?	?	0.8%
C[C@@H]1CN([C@H](C)CO)C(=O)CCCn2nncc2CO[C@@H]1CN(C)C(=O)c1ccc(N2CCN(C)CC2)cc1	·	-4.6%	·	·	·	·
CCOc1cc(/C=C2\SC(=Nc3ccccc3)N(c3ccccc3)C2=O)ccc1OCC(=O)O	-30.1%	-17.6%	-17.0%	-8.7%	?	?
O=c1c2cc(C(F)(F)F)ccc2sn1-c1ccccc1	·	2.67µM*	·	·	·	·
COc1ccc(-n2nc(C(=O)NCCc3ccc(OC)c(OC)c3)c3c4ccccc4n(C)c3c2=O)cc1Cl	-10.0%	·	·	28.9%	2.8%[59 µM]	·
C=CCc1cccc2cc(NC(C)=O)c(=O)oc12	0.8%[11.4 µM]	26.7µM*	12.7%	-16.3%	20.2%[59 µM]	8.8%
CC(C)Cc1ccc(S(=O)(=O)NCC2CCCO2)cc1 (stereo not given)	3.5%	6.8%	10.4%	27.9%	15.7%	8.9%
Cc1ccc(-c2ccc(/C=C(\C#N)C(N)=S)n2C)cc1	?	-7.3%	-4.4%	-30.2%	10µM*	?
C#CCn1c(=NC(=O)c2cccs2)sc2cccc(OC)c21	-27.8%	-27.8%	79.4µM*	15.5%	-10.2%	-3.8%
Cc1ccc(N=Nc2c(N)nn(-c3ccccc3)c2N)cc1	35.5µM*	-2.4%	-11.7%	?	-50.0%[59 µM]	50.1µM*
CCOC(=O)c1sc(NC(=O)c2cc(-c3ccc(C)cc3)nc3ccccc23)c(C#N)c1C	79.4µM*	2.67µM*	20µM*	?	5.62µM*	0.4%
CS(=O)(=O)N1CCN(c2ccccc2NC(=O)c2ccc([N+](=O)[O-])o2)CC1	3.16µM*	3.36µM*	4.7%	?	-2.7%	-9.3%
COCCNC(=O)c1ccc2c(=O)n(CCc3ccccc3)c(SCC(=O)CC(=O)OC)nc2c1	-5.5%	·	·	45.0%	0.6%[59 µM]	0.7%

Assay outcomes: PubChem BioAssay, National Center for Advancing Translational Sciences (NCATS)
